gsp antag = qHTS for Antagonists of gsp, the Etiologic Mutation Responsible for Fibrous Dysplasia/McCune-Albright Syndrome: qHTS; gsp-mutant cells, cAMP HTRF, 30 min; Potency, µM (doses to about 76.9 µM), inactives show at the highest dose activity change, negative = inhibition, usual class: inhibitors; 0.4% of 340,000 active; AID 624288, 2012; calls by dose curve; cell line not stated here;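 note: intracellular cAMP measured with PDE inhibitor Ro 20-1724 present during compound exposure; potency is the fitted concentration of half-maximal effect; % is set by controls: 0 for no effect and ±100 for the full control effect; nearly all actives have a fitted effect of over 65% in size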
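HTRF cAMP read-out (cAMP-d2 plus anti-cAMP antibody-K in lysis buffer, 30 min RT). Before lysis, cells are exposed to compounds with […] for 30 min at 37C in DPBS containing Ca/Mg, BSA and Tween 20.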
gsp agonist = qHTS for Agonist of gsp, the Etiologic Mutation Responsible for Fibrous Dysplasia/McCune-Albright Syndrome: qHTS; AID 624287, 2012; Potency, µM (titrated, usually from 76.9 µM), for the others: at the top dose activation (cAMP increase), actives largely listed as activators; gsp mutant cells, cAMP HTRF, 30 min; 0.13% of 340,000 active; active = well fitted activation curve with a large enough effect; inconclusive = small, poorly fitted or top-dose-only effect, or another doubt; inactive = no such curve, though single readings can be large or run the other way; cell line not stated here;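 note: phosphodiesterase inhibitor Ro 20-1724 added with compounds to block cAMP breakdown; potency is the fitted concentration of half-maximal effect; nearly all actives have a fitted effect of over 60% in size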
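Cells in DMEM/10% FBS with G418 were pretreated with compounds in DMSO plus […] (300 uM stock) for 30 min at 37C. cAMP was measured by HTRF (cAMP-d2 plus anti-cAMP antibody-K) after 30 min at room temperature.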
RXFP1 agonist = qHTS Assay for Agonists of the Relaxin Receptor RXFP1. HEK293T-RXFP1 cAMP TR-FRET, 30 min; response scale: percent of porcine relaxin response, buffer zero. Relaxin receptor 1 (Homo sapiens), Q9HBX9. 0.3% of 370,000 active. Potency, µM (top dose mostly 57.5 µM), inactives show at the top dose activation, most hits filed as activators; active = well fitted activation curve with a large enough effect; inconclusive = small, poorly fitted or top-dose-only effect; note: potency is the fitted concentration of half-maximal effect; % is set by controls: 0 for no effect and ±100 for the full control effect; nearly all actives have a fitted effect of over 60% in size
Target sequence (Q9HBX9 whole entry, looked up): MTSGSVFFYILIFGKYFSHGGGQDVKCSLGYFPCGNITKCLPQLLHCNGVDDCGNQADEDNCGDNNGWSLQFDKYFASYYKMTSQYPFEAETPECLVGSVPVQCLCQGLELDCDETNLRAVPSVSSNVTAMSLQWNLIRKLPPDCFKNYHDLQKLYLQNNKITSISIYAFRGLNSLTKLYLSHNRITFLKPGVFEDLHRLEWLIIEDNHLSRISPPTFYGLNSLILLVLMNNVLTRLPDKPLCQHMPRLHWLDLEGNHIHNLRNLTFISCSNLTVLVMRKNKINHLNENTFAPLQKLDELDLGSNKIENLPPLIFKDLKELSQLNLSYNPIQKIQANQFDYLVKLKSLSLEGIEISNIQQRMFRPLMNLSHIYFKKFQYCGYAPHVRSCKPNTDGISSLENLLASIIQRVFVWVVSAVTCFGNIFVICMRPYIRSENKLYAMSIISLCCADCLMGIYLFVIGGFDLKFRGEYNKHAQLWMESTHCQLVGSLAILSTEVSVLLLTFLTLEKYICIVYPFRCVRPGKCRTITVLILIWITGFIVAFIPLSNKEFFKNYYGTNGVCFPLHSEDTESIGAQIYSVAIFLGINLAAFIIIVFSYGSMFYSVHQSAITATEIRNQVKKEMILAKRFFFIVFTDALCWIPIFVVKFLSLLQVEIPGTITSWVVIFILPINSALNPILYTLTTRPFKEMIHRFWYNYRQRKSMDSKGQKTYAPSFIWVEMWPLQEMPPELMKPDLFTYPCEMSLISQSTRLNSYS
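HEK293T cells stably expressing RXFP1 were pretreated with the PDE4 inhibitor Ro 20174, exposed to compounds for 30 min at 37C, lysed, and cAMP was read by TR-FRET. Data normalized to buffer (basal) and 29 nM porcine relaxin (100%).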
RXFP1 antagonist = qHTS Assay for Antagonists of the Relaxin Receptor RXFP1; Relaxin receptor 1 (Homo sapiens), Q9HBX9; activity change, negative = inhibition, % at 57.5 µM; HEK293-RXFP1, relaxin-stimulated cAMP HTRF, 30 min; hits give low values; 0.59% of 350,000 active; AID 1259400, 2018;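 active = activity change of -60% or lower, but not beyond a set lower limit; inconclusive = change between -60% and -40%, or beyond the set limit; inactive = change above -40%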; note: % is set by controls: 0 for no effect and ±100 for the full control effect
An asterisk follows results filed as active; [ ] = remark or other dose. Rows were chosen to be rich in hits. Some 0.9% of all compounds tested hit in one or more screens of this group.

`S=c1nc(-c2ccccc2)[nH]c2ccccc12` gave gsp antag 9.4%, gsp agonist 15.8µM*, RXFP1 agonist inconclusive and RXFP1 antagonist 6.2.
For CC1=NN(c2ccccc2)C(=O)/C1=C/C=C/c1ccc(N(C)C)cc1 the results were gsp antag 35.5µM*, gsp agonist 4.6%, RXFP1 agonist -19.3% and RXFP1 antagonist -20.9.
CCCc1ccc(OCC(=O)N2CCN(C(=O)COc3ccc(CCC)cc3OC)CC2)c(OC)c1 was read as RXFP1 antagonist -8.8.
CC(C)CC(=O)Nc1cccc(C(=O)Nc2ccccc2C(=O)O)c1 was read as gsp antag 31.6µM*, gsp agonist 12.2%, RXFP1 agonist 1.4% and RXFP1 antagonist -17.1.
`Cc1ccc(NC(=O)CCCn2nc(C)c3sc4ccccc4c3c2=O)c(Cl)c1` gave RXFP1 agonist -0.3% and RXFP1 antagonist -4.9.
`COc1cc2c(cc1OC)C(c1ccc(F)cc1)N(c1cccc(C#N)c1)C(=O)C2` (configuration not stated) gave RXFP1 agonist -1.9% and RXFP1 antagonist -5.9.
For CCOc1ccc(Cn2nnc(C(=O)NCc3ccc(OC)cc3)c2N)cc1 the results were gsp antag -22.5%, gsp agonist -37.9% and RXFP1 agonist 31.6µM*.
Cc1cccc(N2CCN(C(=O)c3ccc4c(c3)OCCO4)CC2)c1C was read as gsp antag -5.5%, gsp agonist -24.4%[15.4 µM], RXFP1 agonist 2.1% and RXFP1 antagonist -25.6.
Screening Cc1sc2ncnc(SCC(=O)N(C)C3CCS(=O)(=O)C3)c2c1C (configuration not stated) returned gsp antag 7.5%, gsp agonist 27.4%[15.4 µM], RXFP1 agonist inconclusive and RXFP1 antagonist -16.5.
Screening Cc1ccc2nc(N3CCN(c4ccccc4F)CC3)c3nnnn3c2c1 returned RXFP1 agonist 2.1% and RXFP1 antagonist 1.5.
CCOCCCN(C)C1CCN(C(=O)c2oc3ccccc3c2NC(=O)c2cccc([N+](=O)[O-])c2)CC1 was read as gsp antag -2.1%, gsp agonist -0.7%, RXFP1 agonist -0.1% and RXFP1 antagonist -65.7*.
CC(C)c1ccc(NC(c2nnc(-c3ccccc3)o2)c2ccc(F)cc2Cl)cc1 (configuration not stated) was read as RXFP1 agonist -0.3%.
CC(=O)OCC(=O)C1CCC2C3CC=C4CC(O)CCC4(C)C3CCC12C (configuration not stated) was read as gsp antag -0.2% and RXFP1 agonist -0.4%.
`Cc1nc(C)c(CC(=O)N2CCc3c([nH]c4ccccc34)C2c2ccccn2)s1` (configuration not stated) gave gsp antag -3.8%, gsp agonist 20.7%[15.4 µM], RXFP1 agonist 1.1% and RXFP1 antagonist -75.4*.
Screening COc1ccc2c(c1)c(=O)oc1cc(O)ccc12 returned gsp antag 1.9%, gsp agonist inconclusive, RXFP1 agonist 7.9% and RXFP1 antagonist 13.4.
Screening O=C(CSc1ccc2nnc(-c3ccc(F)cc3)n2n1)N1CCOCC1 returned gsp antag 4.6% and gsp agonist 20µM*.
`CCOC(=O)c1c(/N=C/N(C)C)sc(/C=N/Nc2ccccc2)c1-c1ccc(Cl)cc1` gave gsp antag 6.7%, gsp agonist 12.6µM*, RXFP1 agonist 1.2% and RXFP1 antagonist 1.3.
Screening Cc1ccc(OCCn2c(CNc3cccc(C)c3)nc3ccccc32)cc1 returned RXFP1 agonist -0.9% and RXFP1 antagonist inconclusive.
`O=C(Nc1ccccc1O)c1ccccc1O` gave gsp antag 25.1µM*, gsp agonist 11.4%, RXFP1 agonist -2.1% and RXFP1 antagonist 8.0.
For O=C1C2CCCN2C(c2ccc(Br)cc2)N1c1ccc(F)cc1 (configuration not stated) the results were gsp antag 50.1µM*, gsp agonist -5.3% and RXFP1 agonist 0.8%.
Screening Cn1c2c(c(=O)n(C)c1=O)C(C(F)(F)F)(C(F)(F)F)N=C(c1ccc(Cl)cc1)N2 returned gsp antag 39.8µM*, gsp agonist -25.6%, RXFP1 agonist -0.4% and RXFP1 antagonist -10.8.
`Cc1ccc(-c2ccc(=O)n(CC(=O)NCCc3ccccc3)n2)cc1` gave RXFP1 agonist -2.0% and RXFP1 antagonist -28.3.
For COc1ccc(NS(=O)(=O)c2cccc(NC(=O)c3ccc(Cl)nc3)c2)cc1 the results were gsp antag inconclusive, gsp agonist 5.3%[15.4 µM], RXFP1 agonist 4.3% and RXFP1 antagonist -71.2*.
`O=C(c1ccc(N2CCCCC2)c([N+](=O)[O-])c1)N1CCN(c2ccccn2)CC1` gave gsp antag -9.7%, gsp agonist 8.9%, RXFP1 agonist 0.3% and RXFP1 antagonist 0.1.
Screening Cc1cc(Nc2cccc(C(F)(F)F)c2)n2nc(C)nc2n1 returned gsp antag 6.4%, gsp agonist 2.1%, RXFP1 agonist 0.6% and RXFP1 antagonist -2.8.
For CC(=O)c1ccc(NC(=O)Nc2ccc3c(c2)N(C)C(=O)CS3)cc1 the results were gsp antag 35.5µM*, gsp agonist inconclusive, RXFP1 agonist 0.8% and RXFP1 antagonist -69.8*.
`CC(=O)N1N=C(c2cccs2)CC1c1cc2cc(C)ccc2nc1Cl` (configuration not stated) gave gsp antag 50.1µM*, gsp agonist -36.9%, RXFP1 agonist 6.9% and RXFP1 antagonist 1.7.
CCN(CCCNC(=O)c1cc2c(=O)n(C)c3ccccc3c2s1)Cc1ccccc1 was read as RXFP1 antagonist -5.3.
`Cc1nn2c(C)c(C(=O)NC(C)(C)C)cnc2c1-c1ccc(F)cc1` gave RXFP1 agonist -1.6% and RXFP1 antagonist -13.7.
Screening COc1ccc(/C=N/Nc2cc(C)nc3ccccc23)cc1 returned gsp antag 8.8%, gsp agonist -30.5%, RXFP1 agonist 0.3% and RXFP1 antagonist -70.6*.
`CCCS(=O)(=O)c1nc(S(=O)(=O)c2ccc(C)cc2)c(NCCCN2CCCC2=O)s1` gave gsp antag -4.5%, gsp agonist 2.82µM*, RXFP1 agonist 17.2% and RXFP1 antagonist 22.9.
Screening COc1ccc(CCC(=O)NCCc2csc(-c3cccc(F)c3)n2)cc1 returned RXFP1 agonist 1.3% and RXFP1 antagonist -13.6.
For COc1cc(/C=N/NC(=O)Cn2cnc3ccccc3c2=O)ccc1O the results were gsp antag 3.2%, gsp agonist 0.5%[15.4 µM], RXFP1 agonist 13.6% and RXFP1 antagonist -8.9.
For CC1(C)CC(C(CCN(Cc2ccccc2)C(=O)c2ccco2)c2ccc(F)cc2)CCO1 (configuration not stated) the results were gsp antag 28.2µM*, gsp agonist -3.0%, RXFP1 agonist 2.4% and RXFP1 antagonist -28.5.

Source: PubChem (National Center for Advancing Translational Sciences (NCATS))
